The source of these data is PubChem BioAssay (Tox21).

Experiment [1] in a line: qHTS assay to identify small molecule agonists of the vitamin D receptor (VDR) signaling pathway - cell viability counter screen (AID 743224). Further: series mostly up to about 63 µM; nearly all actives have a fitted effect of over 50% in size. The procedure, abridged:
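Counter screen run in the same wells as the VDR-bla reporter assay: CellTiter-Glo luminescence, 30 min at room temperature, after 16 h compound treatment at 37C of cells pre-plated for 4 h.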

The nature of experiment [2]: qHTS assay to identify small molecule antagonists of the vitamin D receptor (VDR) signaling pathway - cell viability counter screen (AID 743225). Further: nearly all actives have a fitted effect of over 50% in size. Further: potency means the concentration at half of the fitted maximal effect. The procedure, abridged: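 Cytotoxicity toward the VDR-bla HEK 293T line was scored by ATP-based CellTiter-Glo luminescence, read in the wells already used for the beta-lactamase readout after 16 h compound treatment under 3 nM 1-alpha,25-dihydroxyvitamin D3 stimulation.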

The nature of experiment [3]: qHTS assay to identify small molecule agonists of the NFkB signaling pathway - cell viability counter screen (AID 1159515; calls by dose curve; further: series mostly up to about 61 µM; nearly all actives have a fitted effect of over 55% in size). The procedure, abridged:
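Read by CellTiter-Glo luminescence (30 min, room temperature) in the wells also used for the beta-lactamase FRET read. ME-180 NFkB-bla cells at 2,000 per well were plated overnight, then exposed to compound for 5 hr at 37 C.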
For orientation: In qHTS, concentration-response curves come from the screen itself.

Experiment [4] is described as follows: qHTS assay to identify small molecule agonists of the endoplasmic reticulum stress response signaling pathway (AID 1159516; active means well fitted activation curve with a large enough effect in the signal ratio in the repeat runs, not every such curve was filed as active; the % refers to the signal ratio). The procedure, abridged: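 Ratiometric FRET readout (405 nm excitation; 460 and 530 nm emission) of a beta-lactamase gene driven by the ER stress response element, after 2 hr substrate loading. HeLa ESRE-bla cells were seeded overnight and treated with compounds for only 5 hr at 37 C.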

Experiment [5] can be described thus: qHTS assay to identify small molecule agonists of the endoplasmic reticulum stress response signaling pathway - cell viability counter screen (AID 1159517; calls by dose curve; further: series mostly up to about 61 µM; nearly all actives have a fitted effect of over 50% in size). The method in brief: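 Cytotoxicity of test compounds toward ESRE-bla HeLa cells was assessed after 5 hr exposure. The luminescent CellTiter-Glo signal was measured 30 min after reagent addition.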
Experiment [6] in a line: qHTS assay to identify small molecule antagonists of the retinoid-related orphan receptor gamma (ROR-gamma) signaling pathway - cell viability counter screen (AID 1159520). Further: nearly all actives have a fitted effect of over 50% in size. Further: potency means the concentration at half of the fitted maximal effect. The method in brief:
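Tet-on ROR gamma CHO cells (1,000/well) were plated 4 hr, given compounds in DMSO for 2 hr at 37 C, then induced with 1 uM final doxycycline for 16 hr. Viability was read as ATP by CellTiter-Glo luminescence after 30 min.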

For experiment [7], the target named is Nuclear receptor ROR-gamma (Homo sapiens) (UniProt P51449). The experiment can be described thus: qHTS assay to identify small molecule antagonists of the retinoid-related orphan receptor gamma (ROR-gamma) signaling pathway (AID 1159521; further: nearly all actives have a fitted effect of over 50% in size; further: potency means the concentration at half of the fitted maximal effect). The method in brief: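 Readout: ONE-Glo luciferase luminescence, 30 min at room temperature. System: Tet-on RORγ CHO, RORE-LUC. Sequence: compound 2 h, doxycycline 1 uM final, 16 h at 37 C.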

A short description of experiment [8]: qHTS assay to identify small molecule agonists of the AP-1 signaling pathway - cell viability counter screen (AID 1159525; calls by dose curve; further: nearly all actives have a fitted effect of over 55% in size; further: potency means the concentration at half of the fitted maximal effect). The procedure, abridged:
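Each titration point was normalised to DMSO and tetra n-octyl ammonium bromide controls. The read was Cell Titer Glo luminescence after 30 min at RT, following 5 h compound exposure of ME-180 AP-1-bla cells at 37 °C.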

Experiment [9] can be described thus: qHTS assay to identify small molecule agonists of the AP-1 signaling pathway (AID 1159526; calls by dose curve).
The target in experiment [10] is Retinoic acid receptor RXR-alpha (Homo sapiens) (UniProt P19793). The experiment can be described thus: qHTS assay to identify small molecule agonists of the RXR signaling pathway (AID 1159527; calls by dose curve; further: nearly all actives have a fitted effect of over 35% in size; further: potency means the concentration at half of the fitted maximal effect). The method in brief: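 Reporter activation is measured as beta-lactamase activity via FRET substrate cleavage (emission 460/530 nm) in HEK 293T cells expressing an RXR-alpha-driven bla construct, following 16 hr compound exposure at 37 C.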

Experiment [11] is described as follows: qHTS assay to identify small molecule agonists of the RXR signaling pathway - cell viability counter screen (AID 1159529). Further: nearly all actives have a fitted effect of over 50% in size. Further: potency means the concentration at half of the fitted maximal effect. The method in brief: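 Tox21 10K compounds were tested for cytotoxicity against GeneBLAzer RXR-alpha HEK 293T cells grown in 2% charcoal-stripped FBS. Exposure lasted 16 hr at 37 C, 5% CO2; viability read by CellTiter-Glo luminescence.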

Experiment [12] can be described thus: qHTS assay to identify small molecule antagonists of the retinoid acid receptor (RAR) signaling pathway - cell viability counter screen (AID 1159551). Further: nearly all actives have a fitted effect of over 35% in size. Further: potency means the concentration at half of the fitted maximal effect. The method in brief:
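Cytotoxicity counter screen: ATP content quantified by CellTiter-Glo luminescence in C3RL4 cells treated 6 hr at 37 C with compound and retinol (1 uM final). Cells plated at 1,000/well and cultured overnight before dosing.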

Experiment [13] can be described thus: qHTS assay to identify small molecule antagonists of the retinoic acid receptor (RAR) signaling pathway (AID 1159552; further: nearly all actives have a fitted effect of over 50% in size; further: potency means the concentration at half of the fitted maximal effect). The method in brief: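 Overnight-plated C3RL4 reporter cells get compound, then retinol to 1 uM final; plates sit 6 hr at 37 C, 5% CO2. A luciferase reagent is added and light output recorded after 30 min at room temperature.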
Experiment [14] can be described thus: qHTS assay to identify small molecule agonists of the retinoic acid receptor (RAR) signaling pathway (AID 1159553). Further: potency means the concentration at half of the fitted maximal effect. The method in brief:
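Luminescence was measured 30 min after luciferase reagent addition at room temperature. Before that, C3RL4 reporter cells (1,000 per well, plated overnight) were treated with compound for 6 hr at 37 C and 5% CO2.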

Experiment [15] can be described thus: qHTS assay to identify small molecule agonists of the NFkB signaling pathway (AID 1159509; active means well fitted curve in the direction sought with a large enough effect in the signal ratio in the repeat runs, not every such curve was filed as active; the % refers to the signal ratio; further: series mostly up to about 61 µM). The method in brief:
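Readout: FRET fluorescence, 405 nm excitation, 460/530 nm emission; beta-lactamase expression disrupts FRET. Cells: ME-180 stably carrying NF-kB-driven bla reporter. Compound exposure 5 hr, 37 C, 5% CO2.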

Experiment [16] can be described thus: qHTS assay to identify small molecule antagonists of the estrogen related receptor (ERR) signaling pathway - cell viability counter screen (AID 1224818).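 Further: series mostly up to about 46 µM; viability measured after 17.5 h of compound exposure.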 The method in brief:
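Cytotoxicity counter screen: fluorescence from CellTiter-Fluor, added after 17.5 h compound exposure at 37 C and read 30 min later. ERR cell line seeded at 2,000 cells/well, preincubated 6 h before dosing.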

Experiment [17] is described as follows: qHTS assay to identify small molecule antagonists of the estrogen related receptor (ERR) signaling pathway (AID 1224819). The method in brief: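 LOPAC library screened for antagonism as reduced One-Glo luminescence in ERR reporter cells (2,000/well). Compounds were added after 6 h pre-incubation and left 18 h at 37C; reading followed a 30 min room-temperature reagent step.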

The nature of experiment [18]: qHTS assay to identify small molecule agonists of the estrogen related receptor (ERR) signaling pathway (AID 1224820). The procedure, abridged:
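Luminescence readout (One-Glo, 30 min RT) from NTP-supplied ERR cell line exposed to compounds for 18 h at 37 C. Cells seeded 2,000 per well and pre-incubated 6 h before pin-tool compound transfer.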

Experiment [19] has as its system estrogen-related receptor alpha (ERRalpha) with PGC-1alpha coactivator, human. Description: qHTS assay to identify small molecule antagonists of the estrogen related receptor signaling pathway with the pleiotropic PPARgamma coactivator (PGC) (AID 1224821; calls by dose curve). The procedure, abridged:
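PGC/ERR reporter cells; 6 h pre-incubation 37 C/5% CO2; pin-tool compound in DMSO, 18 h 37 C; One-Glo added, 30 min RT; luminescence read. qHTS antagonist mode.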

The nature of experiment [20]: qHTS assay to identify small molecule antagonists of the estrogen related receptor signaling pathway with the pleiotropic PPARgamma coactivator (PGC) cell viability counter screen (AID 1224822; further: series mostly up to about 46 µM). The procedure, abridged:
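Viability counter-screen read by fluorescence intensity after 30 min with CellTiter-Fluor at 37 C; PGC/ERR reporter cells were exposed to compounds for 17.5 h at 37 C following a 6 h preincubation.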

Several values for one entry are separate records, joined by “and”; a condition that tells them apart may be missing. Equal values may be shown once. Records with an inconclusive call do not appear. A structure can be active in one record and inactive in another. Activity calls are given as the source filed them. Unless noted, the call rests on the fitted dose curve; in most records, active means well fitted curve in the direction sought with a large enough effect in the repeat runs; inconclusive means weak or mixed curves; inactive means no such curve, though single readings can be large; an effect the other way counts as inactive or inconclusive.

Chain of Retinoic acid receptor RXR-alpha (Homo sapiens) (P19793 whole entry, looked up): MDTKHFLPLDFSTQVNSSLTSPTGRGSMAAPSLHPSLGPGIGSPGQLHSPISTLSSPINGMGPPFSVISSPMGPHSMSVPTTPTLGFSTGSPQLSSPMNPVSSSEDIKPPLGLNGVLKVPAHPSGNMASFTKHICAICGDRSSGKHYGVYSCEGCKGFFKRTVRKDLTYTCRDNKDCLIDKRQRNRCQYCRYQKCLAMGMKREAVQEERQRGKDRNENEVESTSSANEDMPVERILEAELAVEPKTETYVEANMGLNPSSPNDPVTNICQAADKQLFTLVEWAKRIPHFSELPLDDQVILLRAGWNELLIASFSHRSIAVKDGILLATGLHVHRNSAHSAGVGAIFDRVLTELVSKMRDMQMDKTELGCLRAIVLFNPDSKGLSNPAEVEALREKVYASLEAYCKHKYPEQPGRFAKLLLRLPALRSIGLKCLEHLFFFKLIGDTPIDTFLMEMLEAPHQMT

Turning to `C=CCc1ccc(O)c(OC)c1`, the Potency entry in experiment [1], in [2], in experiment [3], in [4], in experiment [5] and in [6] was “inactive” in each case. For the same compound, the Potency result in [7], in experiment [8], in experiment [9], in [10], in [11] and in [12] was “inactive” each time. The Potency result in experiment [13] and in [14] was “inactive” throughout.
As for `O=c1[nH]cnc2c1ncn2[C@H]1CC[C@@H](CO)O1`, the Potency result in [1], in experiment [2], in [3], in experiment [4], in experiment [5] and in experiment [6] was “inactive” each time. Besides, the Potency entry in [7], in experiment [8], in experiment [9], in experiment [10], in [11] and in experiment [12] was “inactive” each time. Moreover, the Potency entry in experiment [13] and in [14] was “inactive” in each case.
With `NC(=O)n1c(O)c(C(=O)c2cccs2)c2cc(Cl)ccc21`, the Potency entry in experiment [2], in experiment [5], in experiment [8], in [9], in experiment [12] and in [13] was “inactive” each time. In addition, the Potency entry in experiment [14] was “inactive”. Also, in experiment [15], the call was inactive. Further, in [7], the Potency is 6.68 µM (active).
With `CC1(C)O[C@@H]2C[C@H]3[C@@H]4CCC5=CC(=O)C=C[C@]5(C)[C@@]4(F)[C@@H](O)C[C@]3(C)[C@]2(C(=O)CO)O1`, the Potency result in experiment [1], in experiment [2], in [3], in [4], in [5] and in [6] was “inactive” in each case. Moreover, the Potency result in [7], in [8], in [9], in [10], in experiment [11] and in experiment [12] was “inactive” throughout. In addition, the Potency entry in experiment [13] and in experiment [14] was “inactive” each time.
In the case of `CCCCNC(=O)NS(=O)(=O)c1ccc(C)cc1`, the Potency result in experiment [1], in [2], in experiment [3], in experiment [4], in experiment [5] and in [6] was “inactive” each time. In addition, the Potency result in experiment [7], in [8], in experiment [9], in experiment [10], in experiment [11] and in experiment [12] was “inactive” throughout. In addition, the Potency result in [17] and in experiment [20] was “inactive” in each case. Also, the call in [16], in [18] and in experiment [19] was inactive.
For the compound `CS(=O)(=O)OCCCCOS(C)(=O)=O`, the Potency result in experiment [1], in experiment [2], in experiment [3], in [4], in experiment [5] and in experiment [6] was “inactive” each time. Moreover, the Potency result in experiment [7], in experiment [8], in experiment [9], in [11], in experiment [12] and in experiment [13] was “inactive” throughout. The Potency result in [14] is “inactive”. In experiment [10], the Potency result was “inactive and 17.4 µM (active)”.
On to `O=C(Nc1ncc([N+](=O)[O-])s1)c1cccs1`, for which the compound was classed as inactive in experiment [15]. The Potency is 13.3 µM (active) in experiment [6], 6.01 µM (active) in experiment [11], 23.7 µM (active) in experiment [12] and 1.06 µM (active) in experiment [14]. In addition, the Potency result in [7] and in experiment [13] was “inactive” in each case.
Consider `C1CCC(C(CC2CCCCN2)C2CCCCC2)CC1` (stereo not drawn), for which the Potency in experiment [2] was 21.3 µM (active); in experiment [6] it was 26.6 µM (active); in experiment [8] it was 23.9 µM (active); in experiment [11], 23.9 µM (active); in experiment [12], 29.8 µM (active); in experiment [13], 9.44 µM (active). In [15], the compound was classed as inactive.
For `NS(=O)(=O)c1cc2c(cc1Cl)NCNS2(=O)=O`, the Potency result in [1], in experiment [2], in experiment [3], in experiment [4], in experiment [5] and in experiment [6] was “inactive” in each case. In addition, the Potency result in experiment [7], in experiment [8], in [9], in [10], in experiment [11] and in experiment [12] was “inactive” each time. Besides, the Potency entry in [17] and in [20] was “inactive” in each case. The compound was classed as inactive in [16], in experiment [18] and in experiment [19].
